Where “and” joins values, the source holds several entries; their conditions need not be identical. Equal values may be shown once. Where a name gives a salt, the structure may show the parent alone. ± gives the standard deviation of the averaged measurements.
test system: HT-1080; assay: relative cell viability with RSL3 co-treatment (fraction of control); higher = stronger protection from RSL3-induced ferroptosis (higher viability); conditions: 10 µM
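Further: viability read as CCK-8 absorbance at 450 nm in cells co-exposed to the GPX4 inhibitor RSL3, relative to a 0.01% DMSO vehicle control.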

Row | Compound | relative cell viability
1 | NC(=O)c1ncn([C@@H]2O[C@H](CO)[C@@H](O)[C@H]2O)c1N [AICAR (Acadesine)] | 1.03 ± 0.011
2 | CCCNC(=O)Nc1ccc(Oc2ncnc3cc(OC)c(OC)cc23)cc1Cl | 0.757 ± 0.42
3 | COc1nccc(-c2c(-c3ccc(F)cc3)ncn2C2CCC(O)CC2)n1 (stereo not drawn) | 0.667 ± 0.16
4 | Cc1nc(N)sc1-c1ccnc(Nc2ccc(N3CCOCC3)cc2)n1 | 0.6 ± 0.095
5 | C[C@@H]1CCN(C(=O)CC#N)C[C@@H]1N(C)c1ncnc2[nH]ccc12 | 0.75 and 0.64
6 | N#CC1(c2ccc(NC(=O)c3cccnc3NCc3ccncc3)cc2)CCCC1 [Apatinib] | 0.643 ± 0.046
7 | CNc1nc(Nc2cnn([C@H]3CCN(C4COC4)C[C@@H]3F)c2Cl)ncc1C(F)(F)F | 0.617 ± 0.032
8 | CC1=C(C(=O)Nc2cc3cn[nH]c3cc2F)C(c2ccc(C(F)(F)F)cc2)CC(=O)N1 (stereo not drawn) | 0.883 ± 0.084
9 | Cc1cc(F)c(Nc2ncnc3cc(OCc4ccccc4)ccc23)cc1O | 0.797 ± 0.021
10 | Oc1ccc(-c2nc(-c3ccc(F)cc3)c(-c3ccncc3)[nH]2)cc1 | 0.717 ± 0.05
11 | Nc1ncnc2c1c(-c1cnc3[nH]ccc3c1)nn2C1CCCC1 | 0.397 ± 0.092
12 | O=C1Nc2ccc(I)cc2/C1=C/c1cc(Br)c(O)c(Br)c1 | 0.573 ± 0.2
13 | C=CC(=O)Nc1ccc(CN2C(=O)N(c3cc(OC)cc(OC)c3)Cc3cnc(Nc4ccc(N5CCN(C)CC5)cc4)nc32)cc1 | 0.56 ± 0.01
14 | Oc1ccc(Nc2nc(-c3ccc(Cl)cc3)cs2)cc1 | 0.66 ± 0.095
15 | CCc1ccc(/C=C2/SC(=S)NC2=O)cc1 | 0.62 ± 0.087
16 | O=C(Nc1ccccc1C(=O)NC1CCCCNC1=O)c1cc2ccccc2s1 (stereo not drawn) | 0.803 ± 0.011
17 | COc1cc2ncnc(Oc3cccc(NC(=O)Nc4cc(C(C)(C)C(F)(F)F)on4)c3)c2cc1OC | 0.68 ± 0.17
18 | C[C@H]1[C@H](C)CC[C@]2(C(=O)O)CC[C@]3(C)C(=CC[C@@H]4[C@@]5(C)C[C@@H](O)[C@H](O)[C@@](C)(CO)[C@@H]5CC[C@]43C)[C@H]12 [Asiatic Acid] | 0.58 ± 0.14
19 | CNC(=O)c1ccc(C)c(-n2c(C)cc(OCc3ccc(F)cc3F)c(Br)c2=O)c1 | 0.747 ± 0.067

Row | Compound | relative cell viability
20 | Cc1[nH]nc2ccc(-c3cncc(OC[C@@H](N)Cc4ccccc4)c3)cc12 | 0.59 ± 0.02
21 | Cc1cc(O)c2c(c1)C(=O)c1cccc(O)c1C2=O [Chrysophanic Acid] | 0.6567 ± 0.0058
22 | O=c1c(O)c(-c2ccc(O)c(O)c2)oc2cc(O)cc(O)c12 [Quercetin] | 0.703 ± 0.074
23 | O=C(O)CCC(=O)Nc1ccc(Br)cn1 [Bikinin] | 0.723 ± 0.14
24 | CS(=O)(=O)CCNCc1ccc(-c2ccc3ncnc(Nc4ccc(OCc5cccc(F)c5)c(Cl)c4)c3c2)o1 | 0.673 ± 0.032
25 | C[C@@H](NC(=O)c1ncnc(N)c1Cl)c1ncc(C(=O)Nc2cc(C(F)(F)F)c(Cl)cn2)s1 | 0.6467 ± 0.0058
26 | Oc1c(F)cc(-c2cnccc2-c2ccc(N3CCOCC3)cc2)cc1F | 0.757 ± 0.072
27 | CCCCCCCCCCCCc1ccc(S(=O)(=O)Nc2nncs2)cc1 | 0.877 ± 0.09
28 | C[C@@H]1CN(CC(=O)Nc2ccc3c(c2)Cc2cccc(-c4cc(=O)cc(N5CCOCC5)o4)c2S3)C[C@H](C)O1 | 0.46 ± 0.11
29 | CCn1c(=O)c(-c2ccc(-c3cncs3)cc2Cl)cc2cnc(Nc3ccc(N4CCN(C)CC4)cc3)nc21 | 0.833 ± 0.032
30 | CNC(=O)c1cc(Oc2ccc3nc(N[C@@H]4CCCC[C@H]4O)sc3c2)ccn1 | 0.767 ± 0.05
31 | O=C(NOC[C@H](O)CO)c1ccc(F)c(F)c1Nc1ccc(I)cc1F | 0.897 ± 0.032
32 | Nc1cccc(S(=O)(=O)N2CCCN(S(=O)(=O)c3ccc4c(c3)OCCO4)CC2)c1 | 0.767 ± 0.049
33 | O=c1[nH]nc(Sc2ncc([N+](=O)[O-])s2)n1-c1ccc2c(c1)OCCO2 | 0.533 ± 0.045
34 | Cc1cc([C@@H](C)Nc2ccccc2C(=O)O)c2nc(N3CCOCC3)cc(=O)n2c1 | 0.593 ± 0.18
35 | O=S(=O)(c1cccc2cnccc12)N1CCCNCC1 [Fasudil (HA-1077) HCl] | 1.13 ± 0.1
36 | CCCS(=O)(=O)Nc1ccc(F)c(C(=O)c2c[nH]c3ncc(Cl)cc23)c1F | 0.64 ± 0.036
37 | Cc1cc2c(F)c(Oc3ncnn4cc(OC[C@@H](C)O)c(C)c34)ccc2[nH]1 | 0.753 ± 0.078
38 | COc1cc2ncnc(Nc3ccc(F)c(Cl)c3)c2cc1NC(=O)/C=C/CN1CCCCC1 | 0.61 ± 0.046

Source: the supplement of paper PMC9588786
